# ± gives the standard deviation of the averaged measurements.
# Experiments:
# Settings in all cases: concentration: 10 µM; 24 h
# HCC1569 [1] = experiment: cell number relative to DMSO (% of DMSO); higher = more cells (less growth inhibition / toxicity)
# How it was run: (§1)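 HCC1569 and TDF cells were seeded at 800 per well in 384-well plates in RPMI with 10% FBS and treated with compounds at 10 µM for 24 h at 37 °C, in triplicate. After fixation in 3.7% formaldehyde, cells were stained with a rabbit anti-H1.0 antibody, an AlexaFluor 647 secondary and DAPI, and six fields per well were imaged at ×10. H1.0 nuclear intensity or cell number is given as percent of the plate control, using the median of replicates, with HCC1569 values smoothed for positional effects.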
# TDF [2] = experiment: as above
# How it was run: as §1
# TDF [3] = experiment: H1.0 immunofluorescence intensity relative to DMSO (% of DMSO); higher = stronger H1.0 induction, active = 120 or more
# How it was run: as §1
# HCC1569 [4] = experiment: H1.0 immunofluorescence intensity relative to DMSO (% of DMSO); higher = stronger H1.0 induction, active = 140 or more
# How it was run: as §1
# 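For H1.0 immunofluorescence intensity relative to DMSO in this document: TDF is a line of transformed human dermal fibroblasts of mesenchymal origin.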
# 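For cell number relative to DMSO in this document: TDF denotes transformed human dermal fibroblasts of mesenchymal origin.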
Compound,cell number (HCC1569 [1]),cell number (TDF [2]),H1.0 immunofluorescence intensity (TDF [3]),H1.0 immunofluorescence intensity (HCC1569 [4])
NC(N)=NCc1cccc(I)c1 [N-(3-iodobenzyl)guanidine],108,97.3,104 (inactive),105 (inactive)
C=CCSC[C@H](N)C(=O)O [(2R)-3-(allylsulfanyl)-2-aminopropanoic acid],103,95.1,88.7 (inactive),90.1 (inactive)
CC(=O)OCC1OC([S-])C(OC(C)=O)C(OC(C)=O)C1OC(C)=O.CCP(CC)CC.[Au+] (centres undefined) [Auranofin],38,15.4,155 (active),146 (active)
CC(C)(C)OC(=O)CN(Cc1ccc(Cl)cc1)Cc1ccc([N+](=O)[O-])s1,100,105,102 (inactive),99 (inactive)
CN1C(CC(=O)c2ccccc2)CCCC1CC(O)c1ccccc1 (centres undefined) [Lobeline],103,102,94.9 (inactive),99.8 (inactive)
NC(=O)c1nnn(Cc2cc(Cl)c(C(=O)c3ccc(Cl)cc3)c(Cl)c2)c1N,75,73.8,95.5 (inactive),151 (active)
O=C(C=Cc1ccc(O)cc1)CC(=O)C=Cc1ccc(O)cc1 [Bis demethoxycurcumin],83.7,95.1,96 (inactive),94.4 (inactive)
CC(CN(C)C)CN1c2ccccc2Sc2ccc(C#N)cc21 (centres undefined),93.5,90.4,118 (inactive),108 (inactive)
CCCCCCC=CCCCCCCCC(=O)O [9(E)-Hexadecenoic acid],99.8,97.4,105 (inactive),105 (inactive)
CCOc1ccc2c(c1)C(C)=CC(C)(C)N2 [Ethoxyquin],100,104,96.1 (inactive),98.9 (inactive)
Cl.Cl.NCCNS(=O)(=O)c1cccc2cnccc12 [H-9 dihydrochloride],102,90.7,107 (inactive),100 (inactive)
CCCC(C(=O)OCCN(CC)CC)(c1ccccc1)c1ccccc1.Cl [SKF-525A hydrochloride],94,100,88.8 (inactive),102 (inactive)
CC(=O)OCC=C(C)C=CC=C(C)C=CC1=C(C)CCCC1(C)C [Vitamin A acetate],98.7,107,91.8 (inactive),119 (inactive)
"CN(C)C(=S)NN=C(c1ccccn1)c1ccccn1 [(Z)-di(2-pyridinyl)methanone N,N-dimethylthiosemicarbazone]",75.1,52.4,107 (inactive),106 (inactive)
"Brc1c(Br)c(Br)c2[nH]cnc2c1Br [4,5,6,7-tetrabromo-1H-benzimidazole]",69.9,71.5,111 (inactive),103 (inactive)
CCCCCCCCCCCCCCCCCCC(=O)O [Nonadecanoic acid],96.7,102,101 (inactive),98 (inactive)
COc1ccc(C2CC(=O)c3c(O)cc(OC4OC(CO)C(O)C(O)C4OC4OC(C)C(O)C(O)C4O)cc3O2)cc1O (centres undefined) [Neohesperidin],99.8,104,107 (inactive),96.3 (inactive)
COc1cc(C(=O)OC2CC3CCC2(C)C3(C)C)ccc1O (centres undefined) [Tschimganine],101,103,99.6 (inactive),88.3 (inactive)
"CCCCCC=CCC=CCC=CCC1OC1CCCC(=O)O (centres undefined) [5,6-Epoxyeicosatrienoic acid]",101,108,89.4 (inactive),103 (inactive)
COc1ccc(S(=O)(=O)Nc2nc(-c3cccc([N+](=O)[O-])c3)c(CN3CCCCC3)s2)cc1OC,101,98.9,89.5 (inactive),110 (inactive)
CN1CCc2cc3c(cc2C(=O)Cc2ccc4c(c2C1)OCO4)OCO3 [Protopine],99.4,108,97.6 (inactive),92.4 (inactive)
"C#CCN[C@H]1CCc2ccccc21 [N-[(1S)-2,3-dihydro-1H-inden-1-yl]-N-(2-propynyl)amine]",102,104,92.2 (inactive),98.1 (inactive)
CC(C=CC1=C(C)CCCC1(C)C)=CC=CC(C)=CC(=O)O [Retinoic acid],104,102,95.8 (inactive),120 (inactive)
"CN1C(=O)CCC1c1cccnc1 (single isomer, unassigned; (-)) [(-)-Cotinine]",102 ± 1.1,112 ± 5.4,93.5 (inactive),93 (inactive)
"CCCCCC=CCC1OC1CC=CCC=CCCCC(=O)O (centres undefined) [11,12-Epoxyeicosatrienoic acid]",104,110,93.8 (inactive),97.7 (inactive)
CN1CCc2cccc3c2C1Cc1ccc(O)c(O)c1-3.Cl [(R)-(-)-Apomorphine.HCl],98.4,98.9,89.1 (inactive),103 (inactive)

Compound,cell number (HCC1569 [1]),cell number (TDF [2]),H1.0 immunofluorescence intensity (TDF [3]),H1.0 immunofluorescence intensity (HCC1569 [4])
Cl.Nc1nc2ccc(OC(F)(F)F)cc2s1 [Riluzole.HCl],101,89.9,96.2 (inactive),94.8 (inactive)
"OC[C@H]1NC[C@@H](O)[C@@H]1O [1,4-Dideoxy-1,4-imino-D-arabinitol]",105,97.9,88.6 (inactive),90.4 (inactive)
CCCCCCC=CCCCCCCCCCC(=O)O [11(E)-Octadecenoic acid],101,99.5,105 (inactive),103 (inactive)
Cc1ccccc1C(OCCN(C)C)c1ccccc1.O=C(O)CC(O)(CC(=O)O)C(=O)O (centres undefined) [Orphenadrine citrate],111,113,91.6 (inactive),96.1 (inactive)
CCCCCCCCCCCCCCCC(=O)OCC(O)C1OC(=O)C(O)=C1O (centres undefined) [Ascorbyl palmitate],98.6,105,96.1 (inactive),102 (inactive)
COc1c(C)c2c(c(O)c1CC=C(C)CCC(=O)O)C(=O)OC2 [Mycophenolic Acid],78.3 ± 3.8,63.3 ± 4.9,104 (inactive),116 (inactive)
"CCCCC(C)(C)C(O)C=CC1C(O)CC(=O)C1CC=CCCCC(=O)O (centres undefined) [16,16-Dimethyl-prostaglandin E2]",100,110,94.7 (inactive),109 (inactive)
"CC(C)(C)c1ccc(S(=O)(=O)Nc2ccc(-n3ccnc3)cc2)cc1 [Stem-Cell Factor/c-Kit Inhibitor, ISCK03]",100,102,103 (inactive),99.6 (inactive)
COc1ccc(-c2ccc3c(N4CCOCC4)nc(N4CC(C)OC(C)C4)nc3n2)cc1CO (centres undefined),73,78.1,87.6 (inactive),164 (active)
Cn1cnc2c(NC3CCCC3)ncnc21 [N6-Cyclopentyl-9-methyladenine],76.8,98.1,97.3 (inactive),159 (active)
NC(=O)c1cccc(-c2cccc(OC(=O)NC3CCCCC3)c2)c1,97.3,97.5,105 (inactive),124 (inactive)
CN1CC(O)C(O)C(O)C1CO (centres undefined) [N-Methyl-1-deoxynojirimycin],53,57,109 (inactive),185 (active)
O=C(CCc1ccc(O)cc1)c1c(O)cc(O)cc1O [Phloretin],97.73 ± 0.41,98.5 ± 17,96.1 (inactive),107 (inactive)
O=C1CCc2cc(OCCCCc3nnnn3C3CCCCC3)ccc2N1 [Cilostazol],101,109,90.2 (inactive),97 (inactive)
Cc1cc2nc(NCCCO)n(CC(=O)c3cc(C(C)(C)C)c(O)c(C(C)(C)C)c3)c2cc1C,67.9,78.5,97.1 (inactive),173 (active)
CC(O)CCCC(O)C=CC1C(O)CC(=O)C1CC=CCCCC(=O)O [19(R)-Hydroxy-prostaglandin E2],98.1,92.7,95.7 (inactive),92.1 (inactive)
COc1cc(-c2oc3cc(O)ccc3c(=O)c2O)ccc1O [Geraldol],85.9,73.9,95.2 (inactive),99.4 (inactive)
CC(C)=CCCC(C)=CCOc1ccc2ccc(=O)oc2c1 [Auraptene],105,103,103 (inactive),97.1 (inactive)
"O.Oc1cc(O)c2c(c1)OC(c1ccc(O)c(O)c1)C(O)C2 (single isomer, unassigned; (+)) [(+)-Catechin Hydrate]",98.9,110,90.6 (inactive),91.7 (inactive)
CC(C(=O)O)c1ccc(-c2ccccc2)c(F)c1 (centres undefined) [Flurbiprofen],98.6,101,97.4 (inactive),101 (inactive)
O=C(Nc1nc2ccc(NC(=O)C34CC5CC(CC(C5)C3)C4)cc2s1)c1ccccc1,45,20.4,170 (active),146 (active)
CC(C)NCC(O)COc1cccc2[nH]ccc12 (stereo not drawn) [S(-)-Pindolol],102,107,84.4 (inactive),98.4 (inactive)
CC1=NC(=NNc2ccc(C(=O)[O-])cc2)C(COP(=O)([O-])[O-])=C(C=O)C1=O.[Na+].[Na+].[Na+],101,103,93.5 (inactive),103 (inactive)
CC1COc2c(N3CCN(C)CC3)c(F)cc3c(=O)c(C(=O)O)cn1c23 (centres undefined) [Levofloxacin],103,100,98.5 (inactive),101 (inactive)
O=C(O)C1CCCNC1 (racemic),109,103,97 (inactive),92.1 (inactive)
